The values below come from PubChem BioAssay.

Inconclusive results are not listed. Activity calls are given as the source filed them. Unless noted, how the calls were made is not given here.

For assay [1], the target named is ATP-dependent translocase ABCB1 (Homo sapiens) (UniProt P08183). Description: MDR1 (ABCB1) efflux transporter inhibition, cell-based (AID 377; in the data active means fluorescence slope change above about 50%). As to conditions: MDR1-expressing cells, fluorescent substrate accumulation slope; stronger effect = higher value; concentration not given here.
ATP-dependent translocase ABCB1 (Homo sapiens), sequence (P08183 whole entry, looked up): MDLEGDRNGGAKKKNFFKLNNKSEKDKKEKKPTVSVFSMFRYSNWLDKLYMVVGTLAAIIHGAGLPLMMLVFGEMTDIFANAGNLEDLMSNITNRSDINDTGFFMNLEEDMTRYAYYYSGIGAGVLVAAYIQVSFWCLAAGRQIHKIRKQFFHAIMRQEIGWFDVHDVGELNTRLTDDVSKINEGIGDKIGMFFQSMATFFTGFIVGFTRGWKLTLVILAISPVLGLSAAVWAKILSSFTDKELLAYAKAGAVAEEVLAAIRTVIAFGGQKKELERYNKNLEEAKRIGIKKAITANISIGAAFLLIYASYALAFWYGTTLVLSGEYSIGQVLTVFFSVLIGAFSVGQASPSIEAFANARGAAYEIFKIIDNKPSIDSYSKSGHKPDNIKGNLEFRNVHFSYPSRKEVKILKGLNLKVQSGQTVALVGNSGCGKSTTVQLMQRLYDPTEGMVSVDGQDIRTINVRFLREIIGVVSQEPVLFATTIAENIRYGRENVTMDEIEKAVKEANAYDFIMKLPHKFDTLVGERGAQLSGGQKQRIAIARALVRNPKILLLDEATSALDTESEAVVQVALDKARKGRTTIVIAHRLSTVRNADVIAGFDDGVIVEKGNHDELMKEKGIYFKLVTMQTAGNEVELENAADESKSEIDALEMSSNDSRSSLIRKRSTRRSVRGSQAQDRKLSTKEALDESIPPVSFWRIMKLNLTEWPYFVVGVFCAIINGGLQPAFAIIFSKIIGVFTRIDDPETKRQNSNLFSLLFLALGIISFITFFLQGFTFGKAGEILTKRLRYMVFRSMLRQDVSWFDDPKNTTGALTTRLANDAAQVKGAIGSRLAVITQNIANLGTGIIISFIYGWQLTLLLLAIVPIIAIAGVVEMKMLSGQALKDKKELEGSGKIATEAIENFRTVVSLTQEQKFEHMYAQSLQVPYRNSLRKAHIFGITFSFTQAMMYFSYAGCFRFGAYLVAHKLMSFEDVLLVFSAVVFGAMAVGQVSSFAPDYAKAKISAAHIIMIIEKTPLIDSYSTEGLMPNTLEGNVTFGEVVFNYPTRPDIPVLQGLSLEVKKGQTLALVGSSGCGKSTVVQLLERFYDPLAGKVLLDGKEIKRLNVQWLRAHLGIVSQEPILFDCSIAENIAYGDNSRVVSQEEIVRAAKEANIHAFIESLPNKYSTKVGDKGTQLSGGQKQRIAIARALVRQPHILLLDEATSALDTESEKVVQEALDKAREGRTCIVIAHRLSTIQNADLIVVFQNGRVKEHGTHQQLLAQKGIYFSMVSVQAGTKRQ
Assay [2] is described as follows: growth inhibition of DIPG glioma cells, dose response, cell-based, SU-DIPG-XVII, MIPE5.0, CellTiter-Glo, qHTS (AID 1347060; cut-off not given, nearly all actives have AC50 up to about 26 µM;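 on AC50: cells exposed to compound for 48 hours before viability readout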). Particulars: SU-DIPG-XVII viability, CellTiter-Glo ATP luminescence.
Assay [3] in a line: growth inhibition of DIPG glioma cells, dose response, cell-based, SU-DIPG-XIII, MIPE5.0, CellTiter-Glo, qHTS (AID 1347064; cut-off not given, nearly all actives have AC50 up to about 23 µM;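 on AC50: cells exposed to compound for 48 hours before the viability read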). Particulars: SU-DIPG-XIII viability, CellTiter-Glo ATP luminescence.
A short description of assay [4]: viability loss in pontine glioma line – cell-based, SU-DIPG-XXV, MIPE5.0, CellTiter-Glo, qHTS, dose response (AID 1347065; cut-off not given, nearly all actives have AC50 up to about 26 µM;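 further: cells exposed to compound for 48 hours before ATP readout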). As to conditions: CellTiter-Glo ATP luminescence.
Assay [5] is described as follows: JHH-DIPG-1 glioma cell viability, MIPE5.0 library, CellTiter-Glo luminescence, qHTS (AID 1347067; cut-off not given, nearly all actives have AC50 up to about 26 µM;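 further: cells exposed to compound for 48 hours before readout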). Particulars: JHH-DIPG-1 glioma viability, CellTiter-Glo ATP luminescence.
Assay [6] in a line: SU-DIPG-XXV glioma cell viability, MIPE5.0 library, qHTS (AID 1347068; cut-off not given, nearly all actives have IC50 up to about 30 µM;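 on IC50: cells exposed to compound for 48 hours before viability readout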).
A short description of assay [7]: growth inhibition of DIPG glioma cells, dose response, cell-based, SU-DIPG-XIII, MIPE4.0, CellTiter-Glo, qHTS (AID 1347061; cut-off not given, nearly all actives have AC50 up to about 37 µM;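 further: cells exposed to compound for 48 hours before readout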). As to conditions: SU-DIPG-XIII viability, CellTiter-Glo ATP luminescence.
A short description of assay [8]: growth inhibition of DIPG glioma cells, dose response, cell-based, SU-DIPG-IV, MIPE4.0, CellTiter-Glo, qHTS (AID 1347063; cut-off not given, nearly all actives have AC50 up to about 30 µM;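 further: compound exposure lasted 48 hours before the viability readout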). Particulars: SU-DIPG-IV viability, CellTiter-Glo ATP luminescence.
A short description of assay [9]: SU-DIPG-VI glioma cell viability, MIPE4.0 library, CellTiter-Glo luminescence, qHTS (AID 1347066; cut-off not given, nearly all actives have AC50 up to about 30 µM;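 further: cells exposed to compound for 48 hours before readout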). Particulars: CellTiter-Glo ATP luminescence.
Assay [10] can be described thus: circadian clock period modulators, cell-based, LOPAC library, luminescence reporter (AID 2774).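 Further: values are relative to mean of DMSO wells on each plate.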 As to conditions: circadian reporter cells, at 7 µM, actives lie on both sides.
The subject of assay [11] is Hepatitis C virus NS3 helicase. Description: HCV NS3 helicase inhibitors, primary screen, biochemical, fluorescence polarization, LOPAC1280 library (AID 687035; in the data active means inhibition above about 37%). As to conditions: Purified HCV NS3 helicase, Cy5-dT15 ssDNA binding fluorescence polarization; stronger effect = higher value; concentration not given here.
Assay [12] is described as follows: Cy5 fluorescence quenching or enhancement artefacts, artefact control for HCV NS3 helicase inhibitor project, biochemical, LOPAC1280 (AID 687037). As to conditions: Cy5-DNA-NS3h complex fluorescence interference counterscreen.
For assay [13], the system named is Neuropilin-2 / VEGF-C interaction (human). The experiment in a line: inhibitors of NRP2–VEGF-C binding, biochemical, microplate binding format, z-score (AID 743281). As to conditions: microplate NRP2/VEGF-C binding assay; stronger effect = lower value.
A short description of assay [14]: growth inhibition of DIPG glioma cells, dose response, cell-based, JHH-DIPG-1, MIPE4.0, CellTiter-Glo, qHTS (AID 1347062; cut-off not given, nearly all actives have AC50 up to about 27 µM;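 on AC50: cells exposed to compound for two days before readout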). Particulars: JHH-DIPG-1 viability, CellTiter-Glo ATP luminescence.
Assay [15] in a line: phospholipid biosynthesis inhibitors in animal cells, primary screen, cell-based, LOPAC library, screen 4 (AID 1347384). As to conditions: phospholipid biosynthesis inhibition screen, at 10 µM.
The nature of assay [16]: reducers of polyQ inclusions in PC12 cells, cell-based, NGF-treated PC12, GFPQ80 (AID 1614).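 Further: lower means fewer inclusions and 0 means no inclusions at all.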 Particulars: PC12 NGF-treated GFP-polyQ80 inclusion reduction.
Assay [17] in a line: LFS_MB_P medulloblastoma growth inhibition, cell-based, chromothripsis tumors, cisplatin or BGB combos (AID 1671449; in the data active means inhibition above about 80%;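 further: cells exposed for 96 hours; 0% = vehicle DMSO and 100% = killing by high DMSO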). Particulars: LFS_MB_P medulloblastoma cells.
A short description of assay [18]: HDN33 neuroblastoma growth inhibition, cell-based, chromothripsis tumors, cisplatin or BGB combos (AID 1671450; in the data active means inhibition above about 80%;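 further: cells exposed to compound for four days; 0% = vehicle DMSO and 100% = cell killing by high DMSO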). Particulars: HDN33 neuroblastoma cells, stronger effect = higher value.
The nature of assay [19]: ICB984 medulloblastoma cell growth inhibition, synergistic combos for chromothripsis tumors, cisplatin or BGB combos (AID 1671451).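 Further: cells exposed for 96 hours before readout; 0% = vehicle DMSO and 100% = killing by high DMSO.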 Particulars: ICB984 medulloblastoma cells, drug combinations, stronger effect = higher value.

Regarding `CC1(C)O[C@@H]2C[C@H]3[C@@H]4C[C@H](F)C5=CC(=O)C=C[C@]5(C)[C@H]4[C@@H](O)C[C@]3(C)[C@]2(C(=O)CO)O1`, in assay [1], the fluorescence slope change was 24.8% (inactive). The molecule was called inactive in assay [2], in assay [3], in assay [4], in [5] and in assay [6].
`CC1(C)O[C@@H]2C[C@H]3[C@@H]4CCC5=CC(=O)C=C[C@]5(C)[C@@]4(F)[C@@H](O)C[C@]3(C)[C@]2(C(=O)CO)O1`: the molecule was called inactive in assay [2], in [7], in assay [8], in assay [3], in [4] and in assay [9]. For the same molecule, the molecule was called inactive in assay [5] and in assay [6].
Consider `CNCCCC12CCC(c3ccccc31)c1ccccc12`, for which the fluorescence slope change in [1] was 137% (active). The period change in assay [10] was 2.03 h (inactive). For the same molecule, the inhibition in [11] is -6% (inactive). Further, the fluorescence ratio (interference) in assay [12] is 0.9 (inactive). Further, the z-score in [13] is -0.344 (inactive). Besides, the AC50 in [14] was 20.9 µM (active); in assay [4] it was 23.5 µM (active). The molecule was called inactive in assay [9], in [6] and in assay [15].
As to `OCCN(CCO)c1nc(N2CCCCC2)c2nc(N(CCO)CCO)nc(N3CCCCC3)c2n1`, the inclusion score in assay [16] is 2. Besides, in [10], the period change is -0.245 h (inactive). In addition, in assay [11], the inhibition is -2% (inactive). In addition, in assay [12], the fluorescence ratio (interference) was 1 (inactive). The AC50 is 20.9 µM (active) in assay [7] and 18.6 µM (active) in [4]. In addition, the call in [14] and in assay [15] was inactive.
As for `O=c1n(CCCN2CCN(c3cccc(Cl)c3)CC2)nc2ccccn12`, the fluorescence slope change in assay [1] was 85.5% (active). The molecule also gave an inclusion score in [16] of 2. In addition, the period change in assay [10] was -0.06 h (inactive). The inhibition in assay [11] was 0% (inactive). For the same molecule, the fluorescence ratio (interference) in assay [12] is 1 (inactive). Moreover, the z-score in [13] is 0.0689 (inactive). Further, the result in assay [7], in [14], in assay [8], in assay [9] and in assay [15] was inactive.
For `Nc1nc2ccc(OC(F)(F)F)cc2s1`, in assay [1], the fluorescence slope change was 60.6% (active). The period change in assay [10] is 0.11 h (inactive). Further, the inhibition in [11] is -3% (inactive). The fluorescence ratio (interference) in assay [12] is 0.9 (inactive). Also, the z-score in [13] is 1.45 (inactive). In addition, the result in [2], in assay [7], in assay [14], in [3], in [9] and in [15] was inactive. Moreover, the IC50 in assay [6] was 20.9 µM (active).
For the molecule `CCn1cc(C(=O)O)c(=O)c2cc(F)c(N3CCNCC3)cc21`, the fluorescence slope change in [1] was 98.4% (active). In addition, the inclusion score in assay [16] came out at 2. In addition, the molecule was classed as inactive in [7], in assay [14], in assay [3], in assay [4], in assay [9] and in assay [6]. The inhibition in assay [17] (at 0.5 µM, stronger effect = higher value) was 7.63% (inactive); in assay [17] (measured here: combination with BGB IC20, at 0.005 µM) it was -17.9%; in assay [17] (measured here: combination with BGB IC40, at 0.005 µM) it was -10.9%; in assay [17] (measured here: combination with BGB IC40, at 0.05 µM), -0.516%; in assay [17] (measured here: combination with cisplatin, at 0.5 µM, stronger effect = higher value) it was 9.32%; in assay [17] (measured here: combination with cisplatin, at 5 µM, stronger effect = higher value), -19.2%. In addition, the inhibition in [18] (BGB combo, at 5 µM) is -0.689%; in [18] (at 0.5 µM), 12.2% (inactive); in [18] (cisplatin combo, at 5 µM) it was -11.9%; in assay [18] (measured here: with BGB IC20 combination, at 0.5 µM) it was 32.5%; in assay [18] (measured here: with cisplatin IC20 combination, at 0.5 µM), 3.81%; in [18] (single agent, at 5 µM), -7.4%. Also, the inhibition was -26.7% in [19] (BGB IC20 combo, at 0.005 µM); -18.2% in assay [19] (BGB IC40 combo, at 0.005 µM); -41.7% in assay [19] (BGB IC40 combo, at 0.05 µM); -9.23% (inactive) in [19] (at 0.5 µM); -41.7% in [19] (cisplatin combo, at 0.05 µM); -13% in assay [19] (cisplatin combo, at 0.5 µM). For the same molecule, the inhibition in assay [19] (cisplatin combo, at 5 µM) is -17.2%; in [19] (measured here: 5 uM single agent, at 5 µM), -7.24%.
For the molecule `C[C@]12C=CC(=O)C=C1CC[C@@H]1[C@@H]2[C@@H](O)C[C@@]2(C)[C@H]1CC[C@]2(O)C(=O)CO`, the outcome in [2], in assay [7], in assay [14], in [3] and in assay [5] was inactive.
Take `CCCCc1oc2ccccc2c1C(=O)c1cc(I)c(OCCN(CC)CC)c(I)c1`: in assay [10], the period change is 0.145 h (inactive). For the same molecule, the inhibition in [11] was 0% (inactive). The fluorescence ratio (interference) in assay [12] is 0.9 (inactive). In addition, the z-score in assay [13] is -0.442 (inactive). Besides, the AC50 was 13.2 µM (active) in [2]; 7.43 µM (active) in assay [7]; 23.5 µM (active) in [14]; 1.05 µM (active) in assay [8]; 13.2 µM (active) in assay [3]; 23.5 µM (active) in [9]. Also, the AC50 in assay [5] is 16.6 µM (active). Also, the IC50 in [6] was 23.5 µM (active). Besides, the call in assay [15] was inactive.
Consider `COc1ccc2c(c1)c(CC(=O)O)c(C)n2C(=O)c1ccc(Cl)cc1`, for which, in assay [1], the fluorescence slope change was 95% (active). For the same molecule, in [16], the inclusion score was determined as 2. For the same molecule, the period change in assay [10] is 0.07 h (inactive). The inhibition in assay [11] is -5% (inactive). For the same molecule, in assay [12], the fluorescence ratio (interference) was 1 (inactive). For the same molecule, the z-score in assay [13] was 0.68 (inactive). The molecule was called inactive in [2], in [4], in assay [9], in assay [5] and in assay [6]. In addition, the AC50 in [7] was 18.7 µM (active).
